# PKA-R1A act – activates the PKA-R1A holoenzyme complex. PKA-R1A dissociation, Cy5-IP20 fluorescence polarization; scaled: DMSO 0%, 113 µM cGMP 100%. 340,000 tested, 0.083% active. activation, % at 11.4 µM;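 active = percent activation above the mean of all tested compounds plus 3 SD, cut at about 19% in these data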;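 also: higher means more PKAc released from R1A so a rise in polarization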
# PKA-R2B act – PKA-R2B complex activation; activation, % at 11.4 µM; 340,000 tested, 0.079% active; AID 504700; PKA-R2B holoenzyme dissociation, Cy5-IP20 fluorescence polarization; R2B truncated from residue 108, S112A mutant; 0% DMSO only, 100% 113 µM cGMP;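 active = activation above a cutoff set at the mean over all compounds plus 3 SD, cut at about 18% in these data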;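 also: higher means more holoenzyme dissociation and a rise in polarization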
# Target sequence (P31323 whole entry, looked up, other chains not shown, the tested form may be a part): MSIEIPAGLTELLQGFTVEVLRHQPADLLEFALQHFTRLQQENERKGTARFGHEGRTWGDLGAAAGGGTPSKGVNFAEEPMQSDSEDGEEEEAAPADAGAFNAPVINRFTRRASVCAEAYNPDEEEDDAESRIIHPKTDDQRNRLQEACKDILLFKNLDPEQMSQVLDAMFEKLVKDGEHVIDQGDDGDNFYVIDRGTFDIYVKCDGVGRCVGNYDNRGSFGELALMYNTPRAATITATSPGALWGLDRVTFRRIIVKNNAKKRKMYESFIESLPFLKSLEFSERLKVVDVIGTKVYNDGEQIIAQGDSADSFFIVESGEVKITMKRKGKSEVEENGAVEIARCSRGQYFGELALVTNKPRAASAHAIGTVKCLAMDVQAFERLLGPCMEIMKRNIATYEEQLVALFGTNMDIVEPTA
# PAFAH2 inh – PAFAH2 (human) inhibition. recombinant PAFAH2, FP-rhodamine activity probe, fluorescence polarization. Q99487. inhibition, % at 3.39 µM. 340,000 tested, 0.99% active. AID 492956;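 active = inhibition above the mean over all tested compounds plus 3 SD, cut at about 30% in these data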;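 also: inhibitors block probe labeling of enzyme so polarization drops; 0% = enzyme with DMSO and 100% = wells lacking PAFAH2 protein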
# pPAFAH FP inh – pPAFAH (human) enzyme inhibition. Q13093. recombinant pPAFAH, FP-rhodamine probe fluorescence polarization. inhibition, % at 3.39 µM. 330,000 tested, 1.5% active;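 active = inhibition above the mean inhibition across the screen plus 3 SD, cut at about 25% in these data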;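 also: inhibitors block binding of the rhodamine activity-based probe so polarization drops; 0% = enzyme with DMSO and 100% = wells lacking pPAFAH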
# PAFAH1B3 inh – inhibitors of human PAFAH1B3; Q15102; recombinant PAFAH1B3, FP-rhodamine probe, fluorescence polarization; inhibition, % at 3.39 µM; 340,000 tested, 0.28% active;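 active = inhibition above the screen-wide average of all tested compounds plus 3 SD, cut at about 25% in these data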;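 also: 0% = enzyme with DMSO only and 100% = wells lacking PAFAH1B3 protein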
# PAFAH1B2 FP inh – PAFAH1B2 (human) inhibition; P68402; recombinant PAFAH1B2, FP-rhodamine activity probe, fluorescence polarization; AID 492953; inhibition, % at 3.39 µM; 340,000 tested, 1.2% active;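 active = inhibition above the mean of all tested compounds plus 3 SD, cut at about 24% in these data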;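 also: 0% = enzyme with DMSO and 100% = wells lacking PAFAH1B2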
# Active calls of the source: *; . = no result given. In the library only some 2.6% were active in any assay of this set; here they are far more common.
SMILES,PKA-R1A act,PKA-R2B act,PAFAH2 inh,pPAFAH FP inh,PAFAH1B3 inh,PAFAH1B2 FP inh
NC(=S)N=Nc1c(O)cc(O)c2[nH]c(=O)ccc12,-4,1,51*,.,62*,51*
C=CCCC(=O)Nc1nc(C)c(-c2csc(Nc3cc(OC)ccc3OC)n2)s1,-15,-7,-11,34*,12,3
CSCCC(NS(=O)(=O)c1ccc(Cl)cc1)C(=O)OCc1cccc(Cl)c1 (stereo not drawn),-5,-11,-5,8,9,33*
CC1(c2cccc(Br)c2)NC(=O)N(CC(=O)Nc2ccc3c(c2)OCCO3)C1=O (stereo not drawn),-9,1,1,8,14,3
CCCCN1CC(=O)N2[C@H]3c4ccccc4OC[C@@H]3[C@H](c3ccccc3)[C@]2(C)C1=O,-4,12,-1,1,14,3
Cc1ccc(NS(=O)(=O)c2ccc(NC(=O)CSc3ccc(Cl)cc3)cc2)c(C)c1,4,-12,-7,33*,9,18
CC[C@]12c3[nH]c4cc(CCC(=O)N(C)C)ccc4c3CCN1C(=O)[C@@H](CC(=O)NC/C=C(\C)CCC=C(C)C)C[C@@H]2C(=O)N1CCN(C(=O)C2CC2)CC1,-3,-4,-5,29*,10,2
Cc1ccc(N2C3=C(C(=O)CC(C)(C)C3)C(c3cn(C)nc3C)C3=C2CC(C)(C)CC3=O)cc1,8,-8,4,27*,1,6
CCN1CCN(S(=O)(=O)c2ccc(Cl)c(C(=O)NC3CCCC3)c2)CC1,-3,-9,6,3,-5,11
O=C(CSCc1ccc(Cl)cc1Cl)Nc1ccc(O)cc1C(=O)O,3,-1,-2,0,-1,28*
CCCCC(C(=O)NC(C)c1ccccc1)C(=O)NC(C)c1ccccc1 (stereo not drawn),-9,-8,12,9,5,5
CN1CCN(S(=O)(=O)c2ccc(C(F)(F)F)cc2)C(c2ccccc2)C1 (stereo not drawn),6,-4,-1,2,3,1
COc1ccc(NC(=O)C2Cc3ccccc3C(=O)O2)cc1 (stereo not drawn),-3,1,8,3,1,4
COC(=O)N/N=C/c1cn(CCOc2ccc(OC)cc2)c2ccccc12,2,-1,0,22,15,8
O=C(/C=C/c1ccco1)c1ccc(NC(=O)C23CC4CC(CC(C4)C2)C3)cc1,5,-4,-5,32*,-11,2
CCN(Cc1ccccc1)c1ccc(N=Nc2nn(C)c(C)c2[N+](=O)[O-])cc1,5,-4,9,25*,7,62*
Cc1c(C)c2ccc(OCC(=O)N[C@@H](Cc3ccccc3)C(=O)O)cc2oc1=O,-14,-9,-3,1,7,-1
CCOC(=O)C1CCCN(C(=O)COc2ccc(S(=O)(=O)N(CC)c3ccccc3)cc2)C1 (stereo not drawn),-10,-8,1,34*,8,-2
CC(C)(C)C(=O)N1CCC2CC1c1cc(Cl)ccc12 (stereo not drawn),5,-5,-2,.,11,11
COc1ccc(-c2cc(C)no2)cc1S(=O)(=O)Nc1cccc(C)c1,-4,-4,0,30*,6,-1
O=[N+]([O-])c1ccc(NN=Cc2ccccc2O)nc1,-1,-10,1,.,10,7
CC(/C=C1\SC(=S)N(CCCC(=O)Nc2ccc(C(=O)O)c(O)c2)C1=O)=C\c1ccccc1,.,.,.,31*,.,.
S=c1[nH]nc(CSCc2ccccc2Cl)n1-c1ccccc1,-13,-11,-2,27*,-1,6
Cc1cccc(NS(=O)(=O)c2cc3c(cc2C)NC(=O)CO3)c1,-15,14,3,2,-2,-2
CC1Cc2ccccc2N1S(=O)(=O)c1cccc(C(=O)OCC(=O)NC2CCS(=O)(=O)C2)c1 (stereo not drawn),-9,-12,17,11,-4,26*
C[C@H](CO)N1C[C@H](C)[C@@H](CN(C)C(=O)C2CCOCC2)Oc2ncc(Br)cc2C1=O,-5,3,.,.,.,.
CCc1ccc(C(=O)/C=C2\Sc3ccccc3NC2=O)cc1,-4,-5,36*,17,5,4
COc1ccc(NC(=O)COC(=O)C23CC4CC(CC(O)(C4)C2)C3)cc1Cl,-9,-4,20,-4,12,8
O=C(CNC(c1ccccc1)c1ccccc1)Nc1ccccc1Br,-16,-6,6,32*,-3,4

# Assay outcomes from PubChem BioAssay.
